Screens deposited in PubChem by several laboratories.
N-glyco inh: N-linked glycosylation inhibition. D54 ERlucT glycosylation luciferase reporter, 24 h; percent of 100 nM tunicamycin response. reporter increase, % at 12.5 µM. 360,000 tested, 0.23% active;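 active = mean luciferase reporter signal, scaled so untreated is 0 and the glycosylation-blocking control 100, at or above a set limit in every replicate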;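 note: luciferase carries N-glycosylation sites so blocking glycosylation raises the light; 0% = median of neutral control wells and 100% = median of 100 nM tunicamycin wells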
ABCB6 inh MLPCN: blocks the human ABCB6 transporter. 360,000 tested, 0.19% active. fluorescence ratio to DMSO, % at 10 µM. K562-ABCB6 porphyrin accumulation, flow cytometry, 1 h; stronger effect = lower value. Q9NP58;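 active = fluorescence ratio to DMSO below 75%, the collection mean minus 3 SD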;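 note: signal is porphyrin accumulated inside mitochondria; 100% equals median channel fluorescence of DMSO control wells; lower ratio means ABCB6 inhibition with less porphyrin fluorescence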
RAD54 inh: blocks human RAD54 Holliday junction branch migration | 360,000 tested, 0.14% active | AID 602329 | inhibition, % at 10.4 µM | Q92698 | FAM/BHQ fluorescence;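 active = mean normalized replicate activity at least 40 and at least half of replicates scoring 40 or more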;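 note: 0% = median of neutral control wells and 100% = median of positive control wells; inhibitors cause a drop in the FAM fluorescence signal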
Myeloid diff 2: promotes myeloid progenitor differentiation; ER-HoxA9 myeloid progenitors, lysozyme-GFP differentiation, flow cytometry; calls only at 10 µM; 360,000 tested, 1% active; AID 624256;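 active = normalized GFP-positive differentiation at or above the plate's own cutoff, the solvent-only control mean plus 3 SD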;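 note: cells exposed to compound for four days before flow analysis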
Vif imaging: HIV Vif inhibition | 340,000 tested, 0.35% active | AID 602346 | HEK293T cells, Vif self-association by quenched fluorescence, imaging, 24 h | inhibition, % at 7.49 µM; in the data active = inhibition above about 50%, passing the limit was not always enough
Myeloid diff CP1: compounds promoting myeloid differentiation; shares compounds with Myeloid diff 2; ER-HoxA9 myeloid progenitors, GFP/Mac1 double-positive flow; calls only; 2,300 tested, 2% active;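 active = share of green or green-and-red cells above 9 and 9% in run 1 or 4 and 3% in run 2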
GFP autofluor: counter-screen for myeloid differentiation promoters: compound fluorescence; shares compounds with Myeloid diff 2; ER-HoxA9 myeloid progenitors, no estrogen, GFP autofluorescence flow cytometry; vehicle wells 0%, positive control 100%; fluorescence response, % (concentration not given with the values); 2,300 tested, 7.4% active;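 active = over 5% cells positive for green fluorescent reporter, or over 2% positive for both it and APC stain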;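 note: range taken on the double positive population between DMSO and positive control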
* = called active by the depositor; i = inactive; . = no result shown; + = active, no number. Sampled rows, rich in hits. Any-hit rate of the full collection: about 1.6%.

SMILES | N-glyco inh | ABCB6 inh MLPCN | RAD54 inh | Myeloid diff 2 | Vif imaging | Myeloid diff CP1 | GFP autofluor
CC(C)(C)NC(=O)CCN(/N=C/c1ccc([N+](=O)[O-])o1)C1=NS(=O)(=O)c2ccccc21 | 5 | 106 | -26 | + | -1 | i | 1
O=C(NCC1CCCCC1)C12CN(Cc3ccccc3)CC1C(c1cccc([N+](=O)[O-])c1)=NO2 (stereo unspecified) | -5 | 94 | -4 | + | . | i | 0
C[C@H](CO)N1C[C@H](C)[C@H](CN(C)Cc2ccc(-c3ccccc3)cc2)Oc2ccc(NS(C)(=O)=O)cc2CC1=O | . | . | 1 | . | . | . | .
CCOC(=O)c1cc(C(=O)OCC)c2cc(Br)ccc2n1 | 3 | 98 | 3 | + | . | i | 0
COc1ccc(F)cc1-c1cc(NC(C)=O)c2ncc(-c3cc(OC)c(OC)c(OC)c3)n2c1 | 21 | 103 | 2 | + | 68* | i | 0
CC(=O)c1c(Cl)nc2cccc3c2c1-c1ccccc1C3=O | -3 | 100 | -6 | i | -6 | i | 0
O=C(Nc1ccc(Oc2cccc(C(F)(F)F)c2)nc1)c1ccco1 | -5 | 97 | -4 | i | -2 | . | .
Cc1nc(C(=O)Nc2cccc(Cl)c2)nn1-c1cc(OC(C)C)c(Cl)cc1Cl | -3 | 103 | 4 | + | -17 | i | 0
CCN(C(=O)CN1CCc2ccccc21)c1c(N)n(Cc2ccccc2)c(=O)[nH]c1=O | 0 | 100 | . | i | 0 | i | 0
COc1ccccc1N1CCN(C(c2ccc(N(C)C)cc2)c2nnnn2CCc2ccccc2)CC1 (stereo unspecified) | -3 | 98 | -13 | + | -5 | i | 8.2*
CN1CCc2c(sc(/N=C/c3cccs3)c2C(N)=O)C1 | 1 | 108 | -16 | i | i | i | 0
CCOC(=O)CNS(=O)(=O)c1cc(-c2n[nH]c(=O)c3ccccc23)ccc1C | 2 | 99 | -22 | i | -9 | . | .
O=C(C[C@H]1CC[C@@H](NC(=O)CN2CCOCC2)[C@H](CO)O1)NC1CCCCC1 | . | . | -2 | . | . | . | .
CC1=C(C(=O)O)N2C(=O)C(NC(=O)c3nn(C)c(C)c3Cl)C2SC1 (stereo unspecified) | 1 | 103 | . | i | 1 | i | 0
CC1(C)CC(N2CCCC2)=CC(=[N+]2CCCCCC2)C1 | 3 | 85 | . | i | 2 | . | .
COc1cccc(CNC(=O)CCC2CCCN(C(=O)c3ccc(C)nc3)C2)c1 (stereo unspecified) | 1 | 103 | 2 | + | 8 | i | 0
C[C@H](CO)N1C[C@H](C)[C@@H](CN(C)C(=O)CCCN(C)C)OCCCC[C@H](C)Oc2ccc(NC(=O)CCCN(C)C)cc2C1=O | . | . | -6 | . | . | . | .
CN(C)C(=O)C[C@H]1C=C[C@H](NC(=O)Nc2cccc(F)c2)[C@@H](CO)O1 | . | . | -7 | . | . | . | .
COC(=O)c1ccc(COC(=O)C(CCS(C)(=O)=O)N2C(=O)c3ccccc3C2=O)cc1 (stereo unspecified) | -2 | 101 | 13 | i | 1 | . | .
CO[C@@H]1CN(C)C(=O)c2cc(NC(=O)c3cnccn3)ccc2OC[C@@H](C)N(CCc2ccccc2)C[C@H]1C | . | . | 6 | . | . | . | .
Cc1ccc(C(=O)NNC(=O)CSc2nnc(-c3ccncc3)n2-c2ccc(C)cc2)cc1 | 2 | 99 | -2 | i | -5 | i | 0
O=C(Nc1ccccc1)C(Cc1ccccc1)NC(=O)C12CC3CC(CC(C3)C1)C2 (stereo unspecified) | -1 | 88 | . | + | -2 | i | 0
O=C(CC12CC3CC(CC(C3)C1)C2)NC(Cc1ccccc1)C(=O)O (stereo unspecified) | 1 | 97 | -1 | i | -2 | . | .
COCCOC(=O)N1C(=O)[C@@]2(c3ccccc31)[C@H](c1ccccc1OCCO)N1[C@H](c3ccccc3)[C@H](c3ccccc3)OC(=O)[C@H]1[C@@H]2C(N)=O | . | . | 7 | . | . | . | .
Cn1cc(-c2cnc3c(NC=O)cc(-c4cccc(C(F)(F)F)c4)cn23)cn1 | 4 | 89 | 13 | + | -25 | i | 2
CCOC(=O)N1CCN(C(=O)CSCC(=O)Nc2nc(-c3ccc(C)cc3)cs2)CC1 | 1 | 94 | -7 | i | -1 | i | 0
COc1ccc([C@H]2[C@@H]3C=CCC[C@@]3(C)C(=O)N2Cc2ccccc2)cc1Cl | 0 | 103 | 2 | i | -2 | i | 1
O=[N+]([O-])c1ccc(-c2ccc(/C=N/Nc3nc(N4CCCC4)nc(N4CCCC4)n3)o2)cc1 | -9 | 425 | . | + | 3 | i | 6.0*
C[C@@H]1CN([C@@H](C)CO)C(=O)c2cc(NS(=O)(=O)c3ccccc3)ccc2O[C@@H](C)CCCCO[C@@H]1CN(C)C(=O)Nc1ccc2c(c1)OCO2 | . | . | -8 | . | . | . | .
